PubChem BioAssay
The source made the active and inactive calls. Unless noted, no rule for the calls is given here.

Columns and labels:
[1] = A549 cell viability effects, profiling panel, calcein-AM fluorescence, 48 h, basal (AID 1162); conditions: higher = more signal; also: test concentration not given here
[2] = adipocyte viability effects, profiling panel, cell-based, 3T3-L1 adipocytes, calcein-AM fluorescence, 48 h, basal (AID 1163); conditions: 3T3-L1 adipocytes viability, higher = more signal; also: test concentration not given here
[3] = HepG2 cell viability effects, profiling panel, calcein-AM fluorescence, 48 h, basal (AID 1164); conditions: higher = more signal; also: test concentration not given here
[4] = MM1S cell viability effects, profiling panel, calcein-AM fluorescence, 48 h, basal (AID 1165); conditions: higher = more signal;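 also: viability of MM1S multiple myeloma cells under basal unstimulated conditions; test concentration not given here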
[5] = basal RPMI8226 viability, no added stimulus, profiling panel, cell-based, calcein-AM fluorescence, 48 h, PK04 Diversity Set (AID 1166); conditions: RPMI8226 myeloma viability, higher = more signal;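 also: cells grown under basal conditions without added stimulus; test concentration not given here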
[6] = basal HepG2 mitochondrial membrane potential changes, profiling panel, cell-based, JC-1 fluorescence, 24 h, 100 nL compound (AID 1167); conditions: higher = more signal; also: test concentration not given here
[7] = basal 3T3-L1 adipocyte mitochondrial potential changes, profiling panel, cell-based, JC-1 fluorescence, 3T3-L1 adipocytes, 24 h, 100 nL compound (AID 1168); conditions: JC-1 mitochondrial fluorescence, higher = more signal, called active from +8 up or from −8 down; also: test concentration not given here
[8] = basal RPMI8226 mitochondrial membrane potential changes, profiling panel, cell-based, JC-1 fluorescence, 24 h, 100 nL compound (AID 1169); conditions: RPMI8226 myeloma, JC-1 mitochondrial potential fluorescence, higher = more signal; also: test concentration not given here
[9] = basal MM1S mitochondrial membrane potential changes, profiling panel, cell-based, JC-1 fluorescence, 24 h, 100 nL compound (AID 1170); conditions: higher = more signal; also: test concentration not given here
[10] = A549 lung cancer cell viability effects, profiling panel, resazurin fluorescence, 24 h, PK04 Diversity Set (AID 1171); conditions: higher = more signal, called active from +8 up or from −8 down; also: test concentration not given here
[11] = HepG2 liver cancer cell viability effects, profiling panel, resazurin fluorescence, 24 h, PK04 Diversity Set (AID 1172); conditions: higher = more signal; also: test concentration not given here
[12] = basal S. cerevisiae growth modulation, no modifier, primary screen, OD600, strain BY4716, 24 h, basal condition (AID 1173); conditions: OD600, 24 h, higher = more signal, called active from +8 up or from −8 down
[13] = MM1S myeloma cell viability, profiling panel, resazurin fluorescence, basal, 24 h, PK04 Diversity Set (AID 1174); conditions: higher = more signal, called active from +8 up or from −8 down;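 also: MM1S multiple myeloma cell line; test concentration not given here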
[14] = biological target: Dihydroorotate dehydrogenase (quinone), mitochondrial (Plasmodium falciparum (isolate 3D7)) (UniProt Q08210); test: PfDHODH enzyme inhibitors, primary screen, biochemical, C-terminal His tag, absorbance 600 nm (AID 1175); conditions: DCIP absorbance 600 nm, higher = more signal, called active from +8 up or from −8 down;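 also: recombinant parasite enzyme with a five histidine tag at its C terminus; test concentration not given here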
Chain of Dihydroorotate dehydrogenase (quinone), mitochondrial (Plasmodium falciparum (isolate 3D7)) (Q08210 whole entry, looked up): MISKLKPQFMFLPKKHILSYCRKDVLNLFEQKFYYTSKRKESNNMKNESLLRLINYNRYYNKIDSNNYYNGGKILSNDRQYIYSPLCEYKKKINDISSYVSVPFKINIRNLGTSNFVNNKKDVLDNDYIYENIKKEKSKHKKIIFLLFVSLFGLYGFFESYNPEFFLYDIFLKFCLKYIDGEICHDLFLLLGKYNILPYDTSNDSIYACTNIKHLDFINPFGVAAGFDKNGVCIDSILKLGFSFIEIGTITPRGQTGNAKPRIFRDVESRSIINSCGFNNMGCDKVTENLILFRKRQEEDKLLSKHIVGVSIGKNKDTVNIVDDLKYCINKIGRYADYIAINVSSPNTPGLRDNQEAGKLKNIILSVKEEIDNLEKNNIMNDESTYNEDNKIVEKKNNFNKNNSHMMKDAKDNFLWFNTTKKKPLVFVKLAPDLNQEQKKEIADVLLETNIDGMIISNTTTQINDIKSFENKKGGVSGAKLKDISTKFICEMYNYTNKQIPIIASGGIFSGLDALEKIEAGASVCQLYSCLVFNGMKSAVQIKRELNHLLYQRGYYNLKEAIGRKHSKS

[15] = P. aeruginosa biofilm formation inhibitors, primary screen, strain PAO1, LB-PBS medium, absorbance 600 nm (AID 1176); also: test concentration not given here; conditions: P. aeruginosa PAO1 growth/biofilm, A600, 12 h; higher = more signal
[16] = S. cerevisiae RM11-1a growth modifiers, primary screen, strain RM11-1a, OD600, basal, 24 h (AID 1177); conditions: OD600, 24 h, higher = more signal, called active from +8 up or from −8 down;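 also: cultures grown under basal conditions with no added stressor; test concentration not given here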
[17] = E. coli acrAB mutant growth effects, primary screen, E. coli filamentation inducers, strain DRC39, OD650, 24 h (AID 1178); conditions: higher = more signal, called active from +8 up or from −8 down;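 also: growth measured as culture turbidity by optical density at 650 nm; test concentration not given here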
[18] = E. coli acrAB mutant growth effects, primary screen, E. coli filamentation inducers, strain DRC39, OD650, 48 h (AID 1179);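 also: screen aims at cell division blockers that make cells filament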; conditions: E. coli DRC39 delta-acrAB growth, higher = more signal, called active from +8 up or from −8 down
[19] = RPMI8226 myeloma cell viability, profiling panel, resazurin fluorescence, basal, 24 h, PK04 Diversity Set (AID 1180); conditions: higher = more signal;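 also: RPMI8826 multiple myeloma cell line at 5000 cells per well; test concentration not given here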
[20] = biological target: E3 ubiquitin-protein ligase XIAP (Homo sapiens) (UniProt P98170); test: XIAP binders, primary screen, biophysical, small-molecule microarray, fluorescence 635 nm (AID 1181); conditions: small-molecule microarray binding, higher = more signal;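 also: score merges 667 nm emission and signal to noise over triplicate slides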
Chain of E3 ubiquitin-protein ligase XIAP (Homo sapiens) (P98170 whole entry, looked up): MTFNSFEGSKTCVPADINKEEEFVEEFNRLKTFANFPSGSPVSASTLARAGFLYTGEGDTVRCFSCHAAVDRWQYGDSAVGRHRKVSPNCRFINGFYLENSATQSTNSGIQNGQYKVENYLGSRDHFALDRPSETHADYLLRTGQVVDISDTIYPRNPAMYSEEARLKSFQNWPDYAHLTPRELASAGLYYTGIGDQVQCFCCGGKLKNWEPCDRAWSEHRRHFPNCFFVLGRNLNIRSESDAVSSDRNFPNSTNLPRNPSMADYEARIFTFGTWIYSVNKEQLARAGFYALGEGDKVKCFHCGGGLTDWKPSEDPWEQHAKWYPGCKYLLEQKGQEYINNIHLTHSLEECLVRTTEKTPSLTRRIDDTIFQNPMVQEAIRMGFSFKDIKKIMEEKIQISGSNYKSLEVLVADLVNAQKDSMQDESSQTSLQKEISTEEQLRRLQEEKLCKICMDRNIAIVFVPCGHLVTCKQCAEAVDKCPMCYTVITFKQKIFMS

Row | Structure (SMILES) | z-score [1] | z-score [2] | z-score [3] | z-score [4] | z-score [5] | z-score [6] | z-score [7] | z-score [8] | z-score [9] | z-score [10] | z-score [11] | z-score [12] | z-score [13] | composite z-score [14] | z-score [15] | z-score [16] | z-score [17] | z-score [18] | z-score [19] | composite z-score [20]
1 | O=C1O[C@@H](c2ccccc2)[C@@H](c2ccccc2)N2[C@@H](c3ccc(O)cc3)[C@]3(C(=O)Nc4ccc(C#CC5(O)CCCCCC5)cc43)[C@@H](C(=O)NC[C@H](O)c3ccccc3)[C@H]12 | -0.0476 | 0.264 | -0.181 | -2.14 | -1.31 | -2.14 | -1.16 (inactive) | -0.66 | -0.279 | 0.119 (inactive) | 0.677 | -0.263 (inactive) | -0.418 (inactive) | 0.409 (inactive) | 0.348 (inactive) | 0.417 (inactive) | -0.839 (inactive) | -0.938 (inactive) | -0.809 | -0.312
2 | C=C(C)c1cc2c(c(CCCCCC)n1)[Si](C(C)C)(C(C)C)OC2 | -0.926 | -0.197 | -0.567 | 0.134 | 0.414 | -0.592 | -0.617 (inactive) | 0.56 | -0.369 | 0.867 (inactive) | -0.0592 | 1.37 (inactive) | 0.272 (inactive) | 4.59 (inactive) | -0.735 (inactive) | 1.06 (inactive) | 0.251 (inactive) | 0.246 (inactive) | 0.16 | 0.0623
3 | CCOC(=O)C[C@H]1[C@H](OC(=O)Cc2ccc3c(c2)OCO3)[C@@H](NC(=O)CC(C)C)c2cc(OCCCO)ccc2N1C(=O)Cc1ccc(OC)cc1 | 0.777 | 0.413 | 1.63 | -0.322 | 0.791 | 3.73 | 0.31 (inactive) | 0.139 | -0.19 | -0.581 (inactive) | -0.334 | -0.252 (inactive) | -0.0151 (inactive) | -1.26 (inactive) | 0.101 (inactive) | -1.73 (inactive) | 0.287 (inactive) | 0.629 (inactive) | 0.2 | -0.0622
4 | Cc1cc(C)c(C(O)C2C=CC3C(=O)NC(=O)C3N2Nc2ccc(Cl)cc2Cl)c(C)c1 (stereo not given) | -2.15 | -0.22 | -1.68 | -3.52 | -3.03 | -2.65 | -0.143 (inactive) | -1.02 | -0.44 | -1.59 (inactive) | -2.05 | -3.83 (inactive) | -1.94 (inactive) | -0.0825 (inactive) | 1.62 (inactive) | 0.737 (inactive) | -0.731 (inactive) | -1.17 (inactive) | -1.81 | 0.0251
5 | CN(C)CCCNC(=O)[C@@]1(C)c2ccccc2C(=O)N(Cc2ccccc2)[C@H]1c1ccc(CO)cc1 | 0.0156 | 0.451 | 0.339 | -0.748 | 0.3 | 0.303 | 0.457 (inactive) | -0.798 | 0.445 | 0.356 (inactive) | -0.834 | 0.384 (inactive) | 0.367 (inactive) | -0.106 (inactive) | 0.683 (inactive) | 0.861 (inactive) | -0.147 (inactive) | -0.0983 (inactive) | 0.009 | 0.0155
6 | O=C(NCC(F)(F)F)[C@@H]1c2ccccc2C(=O)N(Cc2ccccc2C(F)(F)F)[C@H]1c1ccc(CO)cc1 | 0.215 | -0.484 | 0.0606 | 0.0756 | -0.328 | 0.277 | -1.07 (inactive) | 0.0161 | -0.894 | 0.456 (inactive) | -0.0877 | 0.0223 (inactive) | -0.474 (inactive) | -0.184 (inactive) | 0.292 (inactive) | -0.246 (inactive) | -0.308 (inactive) | 0.263 (inactive) | -0.853 | -0.184
7 | CC(C)[Si](C#CCCCC#N)(O[C@H](c1ccccc1)c1cn([C@H](CO)Cc2ccccc2)nn1)C(C)C | 0.773 | -0.0379 | -0.0933 | 0.172 | 0.231 | 0.0258 | -0.393 (inactive) | 0.266 | -1.47 | 0.723 (inactive) | 0.374 | -9.13 (active) | 0.288 (inactive) | -0.804 (inactive) | 1.44 (inactive) | -1.8 (inactive) | 0.178 (inactive) | 0.362 (inactive) | 0.289 | -0.111
8 | CN(C)CCCCNC(=O)[C@@H]1C[C@@H]2C(=O)N[C@@H](Cc3ccccc3)C(=O)N2[C@@H]1c1cccc(OCCO)c1 | 1.74 | 0.296 | 1.13 | -0.729 | 0.573 | 1.88 | 0.76 (inactive) | -0.0777 | 0.108 | -0.0805 (inactive) | 0.225 | -0.957 (inactive) | 0.977 (inactive) | -2.56 (inactive) | 0.215 (inactive) | -3.29 (inactive) | 2.51 (inactive) | 2.13 (inactive) | 0.588 | 0.109
9 | CCCCCCc1nc(-c2cc(C)c(OC)c(C)c2)c(C)c2c1[Si](C(C)C)(C(C)C)OC2 | -0.499 | 1.66 | -0.289 | -2.84 | -1.44 | 0.797 | 0.354 (inactive) | -0.18 | -1.6 | 0.197 (inactive) | -0.52 | -0.214 (inactive) | 0.899 (inactive) | -2.86 (inactive) | 0.374 (inactive) | -0.199 (inactive) | 0.326 (inactive) | -0.461 (inactive) | 0.736 | -0.0994
